Experimental data as given in PubChem BioAssay (NCI).
This is part of a sample that, as a whole, favours compounds with a hit. Of some 79,000 tested, about 15% had one in any assay. Cut-off read from the data, not from the text of the source: active = growth inhibition above about 70%; inactive = the rest.

Columns and labels:
[1] = NCI Yeast Anticancer Drug Screen. Data for the rad50 strain (AID 155);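 note: 0% = growth of vehicle-only cultures of the same strain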; details: S. cerevisiae rad50 strain growth inhibition; at 50.0 µM; hits give high values
Procedure, shortened: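 Growth of the mutant yeast was measured after compound exposure and referenced to vehicle-treated cultures.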

[2] = NCI Yeast Anticancer Drug Screen. Data for the mec2-1 strain (AID 157); details: S. cerevisiae mec2-1 strain, at 50.0 µM, hits give high values
Procedure, shortened: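 Each compound was tested on mec2-1 yeast, a strain altered in DNA damage repair or cell cycle control. Growth inhibition is reported relative to vehicle.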

[3] = NCI Yeast Anticancer Drug Screen. Data for the sgs1 mgt1 strain (AID 161);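 note: 0% = growth of cultures given vehicle only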; details: S. cerevisiae sgs1 mgt1 strain, at 50.0 µM, hits give high values
Procedure, shortened: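 Read-out: growth inhibition vs vehicle controls. Cells: mutant yeast strain deficient in DNA damage repair.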

[4] = NCI Yeast Anticancer Drug Screen. Data for the cln2 rad14 strain (AID 165);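 note: 0% = growth equal to vehicle treated cultures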; details: S. cerevisiae cln2 rad14 strain, at 50.0 µM, hits give high values
Procedure, shortened: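 Test compounds were added to cln2 rad14 yeast cultures; inhibition of growth was then determined by comparison with vehicle treatment.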

[5] = NCI Yeast Anticancer Drug Screen. Data for the bub3 strain (AID 167); details: S. cerevisiae bub3 mutant strain, at 50.0 µM, hits give high values
Procedure, shortened: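 Whole-cell yeast assay. The mutant strain was incubated with compounds, and growth inhibition was determined by comparison with vehicle-treated cells.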

[6] = NCI Yeast Anticancer Drug Screen. Data for the mlh1 rad18 strain (AID 175); details: S. cerevisiae mlh1 rad18 strain growth inhibition; at 50.0 µM; hits give high values
Procedure, shortened: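 Inhibition values reflect reduced growth of mutant yeast versus vehicle-treated controls following compound exposure; the mutations affect DNA damage repair.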

Measured: growth inhibition

N#CCCN(CCC#N)S(=O)(=O)c1ccccc1
inactive: [1] -3% | [2] 5.65% | [3] -4.9% | [4] -4.2% | [5] 14.1% | [6] -15.6%

Nc1cc(Cl)nc(Cl)n1
inactive: [1] 1.5% | [2] -25.6% | [3] 2.45% | [4] 10.1% | [5] -19.4% | [6] 3.8%

COc1ccc(/C=N/NC(=O)NCCCN(C)C)cc1
inactive: [1] 3.3% | [2] -29% | [3] -9.9% | [4] -5% | [5] -23.9% | [6] -7.65%
